# Experimental data published in paper PMC7862700, “An all-to-all approach to the identification of sequence-specific readers for epigenetic DNA modifications on cytosine”.
# Legend:
# Assay in all cases: DAPPL (digital affinity profiling via proximity ligation, sequencing); 10 mM Tris-HCl pH 7.5, 50 mM NaCl, 1 mM DTT, 4% glycerol, room temperature, 30 min; GST-TFs on glutathione beads, 16-mer random dsDNA library, 0.1% formaldehyde crosslink after washing; high values mean tight binding
# Settings in all cases: protein: recombinant; tags: N-terminal GST; dsDNA, one strand shown
# ELK1 = target: T1, ELK1 (Homo sapiens, UniProt P19419 1-428)
# T1 sequence: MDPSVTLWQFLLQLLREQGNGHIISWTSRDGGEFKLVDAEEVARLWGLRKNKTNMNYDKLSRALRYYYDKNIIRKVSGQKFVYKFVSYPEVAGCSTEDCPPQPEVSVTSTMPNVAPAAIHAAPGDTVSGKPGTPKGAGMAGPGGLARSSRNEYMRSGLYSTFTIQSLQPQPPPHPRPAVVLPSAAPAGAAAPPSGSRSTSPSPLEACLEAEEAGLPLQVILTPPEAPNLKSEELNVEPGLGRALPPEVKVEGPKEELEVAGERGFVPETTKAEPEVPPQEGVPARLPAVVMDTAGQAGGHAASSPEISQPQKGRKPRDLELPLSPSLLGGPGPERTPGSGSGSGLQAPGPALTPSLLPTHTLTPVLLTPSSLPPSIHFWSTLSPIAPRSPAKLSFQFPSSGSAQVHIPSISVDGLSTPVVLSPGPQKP
# How it was run: (§1)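 A tag-only sample was pooled with DNA-barcoded human transcription factors that had been expressed in yeast as GST fusions and captured on glutathione beads. The pools were incubated for 30 min at room temperature with 200 nmole of a random double-stranded 16-mer DNA library in Tris/NaCl/DTT/glycerol buffer, then washed, crosslinked with 0.1% formaldehyde, proximity-ligated (BsaI/T4 ligase, 1 h, 37 °C), PCR-amplified and sequenced on an Illumina NextSeq500. Binding signal is each hexamer's read frequency for a factor divided by its frequency for the tag-only sample.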
# GABPA = target: T2, GABPA (Homo sapiens, UniProt Q06546 1-454)
# T2 sequence: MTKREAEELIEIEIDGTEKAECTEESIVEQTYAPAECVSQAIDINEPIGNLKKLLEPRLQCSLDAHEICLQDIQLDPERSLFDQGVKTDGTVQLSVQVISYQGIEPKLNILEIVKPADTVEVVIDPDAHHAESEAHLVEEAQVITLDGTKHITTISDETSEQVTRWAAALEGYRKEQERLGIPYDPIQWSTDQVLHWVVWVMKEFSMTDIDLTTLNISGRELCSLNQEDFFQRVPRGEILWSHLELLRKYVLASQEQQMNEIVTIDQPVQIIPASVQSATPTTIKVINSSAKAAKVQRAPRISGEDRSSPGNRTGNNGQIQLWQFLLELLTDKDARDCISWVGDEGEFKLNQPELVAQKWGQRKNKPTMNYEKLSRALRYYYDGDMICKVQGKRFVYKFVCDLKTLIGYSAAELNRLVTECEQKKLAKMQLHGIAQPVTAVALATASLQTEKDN
# How it was run: as §1
# ELF1 = ELF1 (Homo sapiens, UniProt P32519 1-619)
# How it was run: as §1
# EHF = target: T3, EHF (Homo sapiens, UniProt Q9NZC4 1-300)
# T3 sequence: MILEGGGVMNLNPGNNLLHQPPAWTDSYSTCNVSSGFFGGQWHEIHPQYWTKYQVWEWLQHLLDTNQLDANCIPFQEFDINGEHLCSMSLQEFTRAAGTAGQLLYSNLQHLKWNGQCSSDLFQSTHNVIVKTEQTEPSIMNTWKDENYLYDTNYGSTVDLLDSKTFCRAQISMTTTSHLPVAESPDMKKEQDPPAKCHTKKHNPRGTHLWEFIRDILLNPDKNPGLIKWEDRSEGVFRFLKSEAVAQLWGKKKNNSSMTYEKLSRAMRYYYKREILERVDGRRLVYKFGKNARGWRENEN
# How it was run: as §1
# ELK3 = target: T4, ELK3 (Homo sapiens, UniProt P41970 1-407)
# T4 sequence: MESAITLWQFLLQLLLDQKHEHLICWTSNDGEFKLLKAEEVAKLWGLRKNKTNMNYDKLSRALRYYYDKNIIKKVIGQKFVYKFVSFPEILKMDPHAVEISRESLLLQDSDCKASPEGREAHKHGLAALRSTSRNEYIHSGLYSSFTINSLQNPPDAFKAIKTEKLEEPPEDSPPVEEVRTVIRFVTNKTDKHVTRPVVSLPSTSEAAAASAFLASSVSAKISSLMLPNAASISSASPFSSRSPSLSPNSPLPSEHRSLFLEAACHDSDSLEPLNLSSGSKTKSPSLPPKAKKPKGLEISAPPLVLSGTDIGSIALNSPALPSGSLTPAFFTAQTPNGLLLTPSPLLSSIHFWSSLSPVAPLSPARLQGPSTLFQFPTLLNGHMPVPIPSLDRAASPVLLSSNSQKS
# How it was run: as §1
# FEV = target: T5, FEV (Homo sapiens, UniProt Q99581 1-238)
# T5 sequence: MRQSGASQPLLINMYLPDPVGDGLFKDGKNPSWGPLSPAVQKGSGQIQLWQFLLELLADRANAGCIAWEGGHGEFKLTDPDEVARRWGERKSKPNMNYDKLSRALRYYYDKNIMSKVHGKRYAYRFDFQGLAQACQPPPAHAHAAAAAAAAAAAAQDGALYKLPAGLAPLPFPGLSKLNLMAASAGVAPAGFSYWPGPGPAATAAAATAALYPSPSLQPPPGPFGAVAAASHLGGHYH
# How it was run: as §1
# SPIC = target: T6, SPIC (Homo sapiens, UniProt Q8N5J4 1-248)
# T6 sequence: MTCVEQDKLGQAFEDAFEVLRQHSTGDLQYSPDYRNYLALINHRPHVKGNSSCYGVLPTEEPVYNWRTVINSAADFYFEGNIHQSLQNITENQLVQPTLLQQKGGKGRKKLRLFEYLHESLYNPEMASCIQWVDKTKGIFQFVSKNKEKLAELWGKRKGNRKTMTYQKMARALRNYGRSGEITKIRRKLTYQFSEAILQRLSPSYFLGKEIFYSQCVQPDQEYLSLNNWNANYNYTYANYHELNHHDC
# How it was run: as §1
# ELF4 = ELF4 (Homo sapiens, UniProt Q99607 1-663)
# How it was run: as §1
# ELK4 = target: T7, ELK4 (Homo sapiens, UniProt P28324-2 1-405)
# T7 sequence: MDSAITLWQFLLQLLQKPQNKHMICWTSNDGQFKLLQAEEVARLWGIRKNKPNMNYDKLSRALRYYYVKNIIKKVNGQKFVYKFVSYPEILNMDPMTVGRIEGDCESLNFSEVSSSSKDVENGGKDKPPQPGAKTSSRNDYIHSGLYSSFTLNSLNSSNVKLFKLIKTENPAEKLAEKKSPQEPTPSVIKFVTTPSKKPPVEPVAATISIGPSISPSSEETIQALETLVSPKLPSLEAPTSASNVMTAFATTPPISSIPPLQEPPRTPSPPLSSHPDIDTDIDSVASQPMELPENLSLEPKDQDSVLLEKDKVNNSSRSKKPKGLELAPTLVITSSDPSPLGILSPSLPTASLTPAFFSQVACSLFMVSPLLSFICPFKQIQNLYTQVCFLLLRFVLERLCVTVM
# How it was run: as §1
# ETV2 = target: T8, ETV2 (Homo sapiens, UniProt O00321 1-342)
# T8 sequence: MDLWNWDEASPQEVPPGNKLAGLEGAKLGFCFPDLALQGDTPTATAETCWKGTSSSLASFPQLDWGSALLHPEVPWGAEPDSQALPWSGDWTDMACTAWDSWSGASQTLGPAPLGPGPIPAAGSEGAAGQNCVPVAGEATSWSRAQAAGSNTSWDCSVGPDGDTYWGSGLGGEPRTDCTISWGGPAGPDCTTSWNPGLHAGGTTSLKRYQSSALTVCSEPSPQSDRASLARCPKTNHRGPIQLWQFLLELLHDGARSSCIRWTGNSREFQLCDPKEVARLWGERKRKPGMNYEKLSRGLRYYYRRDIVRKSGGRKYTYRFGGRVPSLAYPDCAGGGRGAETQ
# How it was run: as §1
# ETV3L = target: T9, ETV3L (Homo sapiens, UniProt Q6ZN32 1-361)
# T9 sequence: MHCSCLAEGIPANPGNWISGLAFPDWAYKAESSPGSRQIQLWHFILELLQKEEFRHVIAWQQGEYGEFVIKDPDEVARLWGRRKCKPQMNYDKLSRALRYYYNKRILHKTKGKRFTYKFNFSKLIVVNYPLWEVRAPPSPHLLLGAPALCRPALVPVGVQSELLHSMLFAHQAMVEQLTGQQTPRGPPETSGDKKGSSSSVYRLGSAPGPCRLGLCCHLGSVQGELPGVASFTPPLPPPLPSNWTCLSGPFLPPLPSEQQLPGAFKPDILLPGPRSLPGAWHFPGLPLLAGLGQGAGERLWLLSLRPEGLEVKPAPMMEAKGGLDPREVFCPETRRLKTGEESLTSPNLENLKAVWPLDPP
# How it was run: as §1
# SPDEF = target: T10, SPDEF (Homo sapiens, UniProt O95238 1-335)
# T10 sequence: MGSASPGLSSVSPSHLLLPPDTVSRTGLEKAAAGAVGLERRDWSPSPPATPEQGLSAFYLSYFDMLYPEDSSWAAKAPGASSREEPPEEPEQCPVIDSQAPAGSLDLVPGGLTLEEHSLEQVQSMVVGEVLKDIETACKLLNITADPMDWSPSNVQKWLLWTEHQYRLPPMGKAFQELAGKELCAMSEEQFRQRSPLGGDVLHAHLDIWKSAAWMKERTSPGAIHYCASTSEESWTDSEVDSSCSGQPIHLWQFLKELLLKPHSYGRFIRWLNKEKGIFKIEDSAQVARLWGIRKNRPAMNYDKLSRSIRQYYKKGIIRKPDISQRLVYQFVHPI
# How it was run: as §1
# ETV3 = target: T11, ETV3 (Homo sapiens, UniProt P41162-2 1-143)
# T11 sequence: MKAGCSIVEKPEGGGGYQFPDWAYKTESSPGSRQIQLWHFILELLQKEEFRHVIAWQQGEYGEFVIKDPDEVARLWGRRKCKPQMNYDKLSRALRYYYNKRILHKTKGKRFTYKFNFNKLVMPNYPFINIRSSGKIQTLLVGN
# How it was run: as §1
# Chain of ELF1 (P32519 whole entry): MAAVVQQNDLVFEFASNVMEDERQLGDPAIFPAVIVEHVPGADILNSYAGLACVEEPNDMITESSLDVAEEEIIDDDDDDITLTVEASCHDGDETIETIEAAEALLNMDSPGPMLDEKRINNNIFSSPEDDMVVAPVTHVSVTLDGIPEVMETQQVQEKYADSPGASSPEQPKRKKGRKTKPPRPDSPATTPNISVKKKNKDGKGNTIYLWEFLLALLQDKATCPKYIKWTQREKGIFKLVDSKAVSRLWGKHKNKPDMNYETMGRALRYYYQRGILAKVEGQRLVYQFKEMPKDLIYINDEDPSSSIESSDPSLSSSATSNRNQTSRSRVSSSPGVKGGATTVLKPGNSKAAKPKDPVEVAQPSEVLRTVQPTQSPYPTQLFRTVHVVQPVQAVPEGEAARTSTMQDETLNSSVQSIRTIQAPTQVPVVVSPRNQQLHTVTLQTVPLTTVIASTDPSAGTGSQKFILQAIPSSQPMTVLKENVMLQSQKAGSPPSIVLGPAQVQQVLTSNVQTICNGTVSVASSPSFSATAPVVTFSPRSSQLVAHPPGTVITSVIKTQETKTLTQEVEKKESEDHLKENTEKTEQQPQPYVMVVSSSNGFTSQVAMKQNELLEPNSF
# Chain of ELF4 (Q99607 whole entry): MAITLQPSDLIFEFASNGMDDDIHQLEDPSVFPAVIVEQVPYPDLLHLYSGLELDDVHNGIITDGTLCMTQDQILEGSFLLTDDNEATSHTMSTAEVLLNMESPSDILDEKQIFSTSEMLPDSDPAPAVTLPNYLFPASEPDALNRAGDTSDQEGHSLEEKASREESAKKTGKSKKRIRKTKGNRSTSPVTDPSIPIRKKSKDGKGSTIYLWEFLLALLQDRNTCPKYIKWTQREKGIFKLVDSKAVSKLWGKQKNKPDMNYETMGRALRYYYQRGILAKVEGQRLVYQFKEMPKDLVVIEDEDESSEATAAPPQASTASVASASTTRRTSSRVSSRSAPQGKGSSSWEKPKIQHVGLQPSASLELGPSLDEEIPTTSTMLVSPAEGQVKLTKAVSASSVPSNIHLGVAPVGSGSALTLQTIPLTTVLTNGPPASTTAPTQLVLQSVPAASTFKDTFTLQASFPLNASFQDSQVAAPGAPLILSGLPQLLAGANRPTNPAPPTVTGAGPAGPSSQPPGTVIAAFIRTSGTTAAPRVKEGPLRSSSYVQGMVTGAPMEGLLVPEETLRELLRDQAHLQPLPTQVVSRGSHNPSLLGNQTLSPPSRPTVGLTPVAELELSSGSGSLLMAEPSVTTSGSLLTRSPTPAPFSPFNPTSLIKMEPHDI
sequence,measurement,setting,value
ACGCGC,binding signal,ELK1,"1.12 fold enrichment (6-mer frequency, TF over GST control)"
same,binding signal,GABPA,"1.07 fold enrichment (6-mer frequency, TF over GST control)"
same,binding signal,ELF1,"1.05 fold enrichment (6-mer frequency, TF over GST control)"
same,binding signal,EHF,"1.07 fold enrichment (6-mer frequency, TF over GST control)"
same,binding signal,ELK3,"1.04 fold enrichment (6-mer frequency, TF over GST control)"
same,binding signal,FEV,"1.04 fold enrichment (6-mer frequency, TF over GST control)"
same,binding signal,SPIC,"1.05 fold enrichment (6-mer frequency, TF over GST control)"
same,binding signal,ELF4,"1.06 fold enrichment (6-mer frequency, TF over GST control)"
same,binding signal,ELK4,"1.02 fold enrichment (6-mer frequency, TF over GST control)"
same,binding signal,ETV2,"1.08 fold enrichment (6-mer frequency, TF over GST control)"
same,binding signal,ETV3L,"1.09 fold enrichment (6-mer frequency, TF over GST control)"
same,binding signal,SPDEF,"1.06 fold enrichment (6-mer frequency, TF over GST control)"
same,binding signal,ETV3,"1.09 fold enrichment (6-mer frequency, TF over GST control)"
